Laboratory results: ChEMBL document CHEMBL4513216, “Probing the Open Global Health Chemical Diversity Library for Multistage-Active Starting Points for Next-Generation Antimalarials” (ACS Infect Dis, 2020)
The whole screen tested about 68,000 compounds, of which about 2,700 (4%) showed an effect of 50% or more. Only a selection was taken, and strong results are over-represented in it overall.

The compounds below were run on Plasmodium berghei (assay: Screen against P. berghei liver stage (PbLuc), transformed with Luciferase, at 2uM). Settings: tested at 2 uM.
Format: functional, HepG2

SMILES	INHIBITION [%]
COC(=O)C(c1cc(F)ccc1F)N(C)C(=O)c1cnccn1 (centres undefined)	-27.5
CC(C)(C)c1cnc(CN2C(=O)CC3(CCSC3)C2=O)o1 (centres undefined)	53.99
N[C@@H]1CC[C@H](C(=O)NCCc2nc(-c3ccccc3)cs2)C1	60.18
CC(C)c1nnc2n1CCN(Cc1csc(-c3cnn(C)c3)n1)C2	47.25
CCc1ccc(C2CCCCCN2C(=O)CNC(=O)C2CC2)o1 (centres undefined)	-1.21
CN(Cc1cccc(F)c1)C(=O)CN1CCCCC1Cn1cncn1 (centres undefined)	3.3
CC(C)n1cnc2c(N3CCCC3)nc(C3CCNCC3)cc21	14.39
CCS(=O)(=O)N1CCc2c(cccc2NCc2nc(C)c(C)o2)C1	-23.97
CN1C(=O)[C@@H]2CC[C@H]1CN(C(=O)Nc1cccc3ccccc13)C2	-110.62
O=C(CN1CCN(c2ccnc3c(F)ccc(F)c23)CC1)N1CCCC1	3.01
Cc1nccn1-c1ccc(NC(=O)C2CCCN2Cc2c[nH]cn2)cc1 (centres undefined)	31.51
O=C(CCc1c[nH]cn1)N1CC[C@@H](c2ccc3ccccc3c2)[C@H](O)C1	43.1
c1ccc(CN2CCC(CCNc3ncnc4c3CCNCC4)C2)cc1 (centres undefined)	31.3
O=C(c1ccc2c(c1)OCO2)N1CCCC(Nc2ccc(F)cc2)C1 (centres undefined)	47.67
O=C(NC1CC1)c1cnc(-c2noc3cc(N4CCCCC4)ccc23)s1	18.11
COc1ccc(CC(=O)N2CC[C@@H]3[C@H](CC2)N(C)CCS3(=O)=O)cc1	24.64
N#CCCN(Cc1cccnc1)C(=O)c1ccc(OCC2CC2)cc1	56.89
O=C(C1CCCCC1)N1CC2(CCNCC2)C1	27.1
CN1CC2(CNCCN(C(=O)Nc3ccccc3)C2)CC1=O (centres undefined)	56.21
O=C(O)c1ccccc1C1CCN(C2CCN(c3ccccc3)CC2)C1 (centres undefined)	38.67
Cc1ncn(-c2cc(N3CCN(S(C)(=O)=O)CC3)ncn2)c1C	43.28
COc1cc2c(cc1CN1CCc3sccc3C1C)OCO2 (centres undefined)	59.65
Cn1c(CCCNC(=O)Nc2cn[nH]c2)nc2ccccc21	29.13
O=C(NCCCN1CCN(c2ncccn2)CC1)Nc1ccccn1	7.62
CS(=O)(=O)NCc1cc(=O)n2c(n1)CN(CC1CC1)CCC2	33.12
Cc1cccc(CN2CCc3onc(CN(C)C)c3C2)n1	26.77

SMILES	INHIBITION [%]
Cc1cccc2c1NC1(CCCC1)NC2=O	19.81
Cc1c(C2CC(=O)Nc3c2cnn3C(C)C)cnn1C (centres undefined)	-0.58
CN(C(=O)c1ccc(C#N)cc1)c1nnc(C2CCOC2)s1 (centres undefined)	-7.22
CC(C)C(C)(C#N)NC(=O)Cn1cc(-c2ccccc2)cn1 (centres undefined)	-4.26
COCc1nn(CC2CC2)c2c1CN(Cc1ccco1)CC2	38.09
CCOC(=O)CN(C)C1CCc2ccccc21 (centres undefined)	44.71
COC[C@@]12CCO[C@@H]1CCN(C(=O)Cc1ccccc1C)C2	54.56
Cc1nc(O)c2nnn(C[C@H]3CCCN3C(=O)CCC3CCCC3)c2n1	6.57
CN(Cc1ccc(F)cc1)C(=O)CN1CCCC(Cn2cncn2)C1 (centres undefined)	2.08
COC(=O)N1CCCN(C(=O)c2cccc3cccnc23)CC1	5.72
O=C1CC2(CCN(Cc3ccco3)C2)CN1c1ccc2c(c1)OCO2 (centres undefined)	14.06
CCNc1ncc(C(=O)NCCc2csc(CSC)n2)cn1	-45.11
COC(=O)C(C)NC(=O)CSCc1nc(O)c2cc(C(C)C)sc2n1 (centres undefined)	52.08
CN(Cc1nc(COc2ccccc2)no1)CC1Cc2ccccc2O1 (centres undefined)	8.03
CC(=O)c1cn(CC(=O)NC(C(=O)O)C(C)C)c2ccccc12 (centres undefined)	-7.53
c1ccc(COc2ccccc2CNC2CCc3ncnn3C2)cc1 (centres undefined)	11.95
CNC(=O)N1CC[C@H]2N(C)CC[C@@]2(C(=O)Nc2ccccc2)CC1	62.13
CCO[C@H]1COC[C@@H]1NC(=O)c1c[nH]nc1C1CCCCC1	-73.93
NC1CC(C(F)(F)F)=NC=C1c1ccccc1 (centres undefined)	25.93
CN(C)CCn1c2c(ccc1=O)CCN(C(=O)c1ccoc1)CC2	17.31
Cc1nn(C)cc1S(=O)(=O)N[C@@H]1CCC[C@@H](n2ccnc2)[C@@H]1O	45.48
COCCN1CCCC(O)(CN2CCN(c3ncccc3C)CC2)C1=O (centres undefined)	75.47
Cc1cc(C)c2[nH]c(C(=O)NCCN3CCNC3=O)c(C)c2c1	8.76
CN(C)c1ccc(C(=O)N2CCN(Cc3cscn3)CC2)cn1	19.18
COc1cccc(SCCCn2cnc3c(N)ncnc32)c1	52.19
COc1ccc(CN2C[C@@H]3OCCN(CCN4CCCC4)[C@@H]3C2)cc1	28.85

SMILES	INHIBITION [%]
CC(=O)N(Cc1ncc(C)o1)C1CCN(Cc2ccccc2F)C1 (centres undefined)	20.35
O=C1NCCCCC1NC(=O)N1CCc2ccccc21 (centres undefined)	50.42
CC(C#N)CNS(=O)(=O)c1ccc(F)c(Br)c1 (centres undefined)	-27.36
Cn1[nH]c(C2CC2)c(-c2ccc3c(c2)OCO3)c1=N	58.6
COCc1nc(C(=O)N2CCCCC2Cn2cc(C)cn2)cs1 (centres undefined)	29.71
CCOC(=O)Cn1c(=O)nc(N)c2c(-c3ccc(OC)cc3)csc21	69.62
COc1ccc(F)c(F)c1CN1CCC2(CC1)[C@H](O)C[C@@H]2OCCN	57.75
CCc1nnc(CN(C)C2CCCN(Cc3noc(C4CC4)n3)C2)o1 (centres undefined)	-7.13
CCN(CC)c1ncc(Cl)c(C(=O)NC2CCc3nccn3C2)n1 (centres undefined)	59.56
Cc1cccc(C(=O)N2CCCC2c2c(C)n[nH]c2C)c1 (centres undefined)	41.84
COC(=O)C(NC(=O)CC(C)C)c1cc(F)ccc1F (centres undefined)	29.12
COCCOc1ncccc1C(=O)N1CCCC1Cn1cc(C)cn1 (centres undefined)	-17.31
CCN(Cc1ccco1)C(=O)Nc1cc(C(F)(F)F)c[nH]c1=O	28.65
Cc1ccc(CNC(C)c2cc(F)ccc2N2CCN(C)CC2)o1 (centres undefined)	60.84
COc1cc(C2c3c(n[nH]c3C)N=C3COC(=O)C32)cc(Br)c1O (centres undefined)	37.18
FC(F)(F)c1ccnc(N2CCCN(C3CCOCC3)CC2)c1	-26.2
Cc1ccc(N2CCC(N3C[C@@H](CN(C)C)[C@@H](CO)C3)CC2)cc1	27.85
CC(=O)c1cccc(OCCCC(=O)N(C)Cc2cnc(C)s2)c1	-37.03
CC1CCN(C(=O)Cn2cc(I)cn2)CC1	66.74
CC(C)Oc1ccc(C(=O)N2CCCC2c2cnn(C)c2)cn1 (centres undefined)	15.13
CC(C)(C(=O)NCC(=O)NCc1ccccc1)c1ccccc1F	-3.22
Nc1cccnc1N1CCN(c2ccccc2)CC1	-43.35
Cc1nn(C)c2c(N3CCN(C(=O)C(C)C)CC3)ncnc12	31.57
Cn1cc(CN2CCOC[C@H]2c2nc(C(C)(C)C)co2)c2ccccc21	50.17
Cc1ccc(F)c(C(=O)N2C[C@@H](C(=O)O)[C@H](c3ccccc3)C2)c1Cl	16.49
Cc1nc([C@H]2C[C@@H]3CCN(Cc4scnc4C)C[C@H]3O2)no1	40.64

SMILES	INHIBITION [%]
Cc1ccc2[nH]c(-c3cn(C4CCNCC4)nn3)nc2c1C	68.42
O=C1N(CC2CCCC2)CCC12CCN(c1ncc(F)cn1)CC2	61.15
c1cnc(N2CCC(c3nccn3CC3CC3)CC2)nc1	18.81
CC(C)CC(NC(=O)c1ccn(C)c(=O)c1)c1cccs1 (centres undefined)	9.29
Cc1ccc(N2CCCC(NCc3cccc4c3OCO4)C2)nn1 (centres undefined)	56.02
Cc1nonc1C1CCCN1C(=O)c1cn2ccsc2n1 (centres undefined)	-120.95
CCN(CC)C(=O)CCc1nc(-c2cnn3c(C)cc(C)nc23)no1	-23.48
CC(C)(C)c1n[nH]c(C2CN(C(=O)c3ccsc3)CCO2)n1 (centres undefined)	31.19
COc1cccc([C@@H]2CN(C(=O)c3ccc(C)cc3O)C[C@H]2C(=O)O)c1	10.1
Cc1nc2sccn2c1C(=O)N1CCc2c(nc(N(C)C)[nH]c2=O)C1	68.02
CCc1ccc(CC)c(NCc2cnc(N3CCOCC3)nc2)c1	-64.63
CCOc1ccc(Cl)cc1C1CCCCN1 (centres undefined)	14.61
COc1cc(N2CCC3(CCCN(C(=O)c4cnccn4)C3)C2)ncn1 (centres undefined)	-42.01
CCC(=O)N1CCN(c2nc(C)nc3c(C)nn(C)c23)CC1	13.72
Cc1cc(CNc2nccc(N)n2)c2[nH]c(C)c(C)c2c1	-5.41
CC(=O)N(Cc1ncc(C)o1)C1CCN(Cc2cccnc2)C1 (centres undefined)	41.72
Cc1ccnc(C2(C)CCCN2S(=O)(=O)c2c(C)noc2C)n1 (centres undefined)	15.61
CCNC(=O)CNC(=O)c1nc(C2CC2)n(-c2ccccc2Cl)n1	13.01
COc1cccc(CC2CN(C3CCN(C(C)=O)CC3)CCO2)c1 (centres undefined)	17.75
COC(=O)C1CCN(C(=O)Cn2ccc(-c3ccccc3)n2)CC1	-7.16
COc1cccc(OC)c1C(C(=O)O)N(C)Cc1c(C)n[nH]c1C (centres undefined)	17.2
N#CCCN(CC1CCOC1)Cn1ccc(-c2cccs2)n1 (centres undefined)	-42.48
Cc1ccc(CN2CC[C@H]3O[C@@H](C(=O)N4CCCO4)CC[C@H]32)s1	-25.79
CC(C)c1noc(OCC(=O)N2CCCCC2C)n1 (centres undefined)	17.48
Cc1ccccc1C(C(=O)N(C)Cc1cnn(C)c1)N(C)C (centres undefined)	-15.75
CC1COCCN1C(=O)c1cnccn1 (centres undefined)	-108.55
